The values that follow come from paper PMC4552634, “A New Set of Chemical Starting Points with Plasmodium falciparum Transmission-Blocking Potential for Antimalarial Drug Discovery” (PLoS ONE, 2015).

Hit rate of the full screen: of about 13,000 compounds, about 3,200 (25%) showed an effect of 50% or more. The list shows a part of the results.

In this experiment the test system is P. falciparum stage V gametocytes. On the set-up: BacTiter-Glo ATP luminescence viability of purified stage V gametocytes in 384-well plates, per cent inhibition versus DMSO. The conditions noted are these: 48 h, 5 µM; inhibitor.
With `NC(N)=Nc1nc(-c2cccc(NC(=O)NCc3cccc4ccccc34)c2)cs1` [TCMDC-139552], the “% Inhibition” value came out at 11.54%.
With `CC(C)N(CCOc1ccc2c(c1)N(C(=O)Nc1cc(Br)cc(C(F)(F)F)c1)CC2)C(C)C` [TCMDC-140250], the “% Inhibition” value was found to be -0.9347%.
In the case of `CC(C)N1CCC(N(Cc2ccc(-c3ccc(C(F)(F)F)cc3)cc2)C(=O)Cn2c(SCc3cccc(F)c3F)cc(=O)c3ccccc32)CC1` [TCMDC-141157], the “% Inhibition” value is reported as 117.9%.
As to `O=C(NC1CC1)c1cnc(N2CCC(OCc3ccccc3)CC2)c(Cl)c1` [TCMDC-134610], the “% Inhibition” value was determined as 14.6%.
As to `O=C(/C=C/c1ccc(Cl)c(Cl)c1)NCCCCCN1CCC(NC(=S)Nc2ccc(Cl)cc2)CC1` [TCMDC-135898], the “% Inhibition” value is reported as 6.847%.
Under `N=C1c2ccccc2CN1CC(=O)c1ccc(Cl)c(Cl)c1` [TCMDC-123783] stands -26.95%; under `Cc1cc(C(=O)Nc2ccc(-c3ccccc3)cc2)no1` [TCMDC-124865], 48.28%.
With `O=C(/C=C/c1ccc(Cl)c(Cl)c1)NCCCCCN1CCC(NC(=S)Nc2ccc(Cl)cc2Cl)CC1` [TCMDC-135902], the “% Inhibition” value is 24.59%.
Consider `CCCNCc1ccc(-c2ccc(CN(Cc3cccs3)C(=O)C3CCN(C)CC3)cc2)nc1` [TCMDC-141526], for which the “% Inhibition” value is on record as 99.19%.
In the case of `NS(=O)(=O)NCCCN1CCN(c2ccccc2)CC1` [TCMDC-141997] it was 27.05%.
In the case of `Cc1cc(N[C@@H](Cc2ccccc2)C(=O)NCc2cccc(F)c2)nc(NCc2ccccc2C)n1` [TCMDC-134903] it was -28.89%.
On to `CC(C)CNC(=O)c1ccc(-c2cccc(CN3CCC(N4CCCC4)CC3)c2)nc1` [TCMDC-134223], for which the “% Inhibition” value is given as 24.52%.
For the molecule `COCCn1c(Sc2ncnc3sccc23)nc2ccccc21` [TCMDC-125258], the “% Inhibition” value is given as 10.99%.
`COc1ccc(Cn2c(Nc3cccc(C(F)(F)F)c3)nc3cc(C(=O)NC(C)C)cnc32)cc1Cl` [TCMDC-138556]: the “% Inhibition” value was 8.056%.
In the case of `Cc1cccc2[nH]c(-c3cccc(-c4ccc(NC(=O)Nc5cccc(C#N)c5)cc4)c3)nc12` [TCMDC-133192] it was 2.358%; in that of `CCc1cn2c3c(cc(C(=O)N[C@@H](Cc4ccccc4)[C@H](O)CNC4CCCC4)cc13)N(C)S(=O)(=O)CC2` [TCMDC-135803], 56.31%.
As for `CCOCCCn1c(=N)c(C(=O)NCc2ccc(F)cc2)cc2c(=O)n3cccc(C)c3nc21` [TCMDC-125407], the “% Inhibition” value is 36.21%.
On to `Cc1cccc2nc(-c3ccc(-c4cccc(CN5CCN(c6ccncc6)CC5)c4)s3)[nH]c12.O=C(O)C(F)(F)F` [TCMDC-132917], for which the “% Inhibition” value worked out at 20.85%.
Turning to `Nc1cccc(CNCc2cccc(-c3ccc(-c4nc5ccccc5[nH]4)cc3)c2)c1.O=C(O)C(F)(F)F` [TCMDC-132940], the “% Inhibition” value is reported as -44.43%.
In the case of `CC(=O)Nc1cccc(CNc2cc(C)nc(Nc3ccc(C)cc3)n2)c1` [TCMDC-133461], the “% Inhibition” value is listed as 27.64%.
Under `O=C(Nc1cccc(CN2CCCN(Cc3ccc(O)cc3)CC2)c1)c1cc2ccccc2o1` [TCMDC-141859] stands 49.98%; under `CCCC1(NC[C@@H](O)[C@H](Cc2ccccc2)NC(=O)c2cc(NCC)cc(N3CCCCS3(=O)=O)c2)CC1` [TCMDC-135192], 21.27%; under `C(=C(c1cccs1)c1cccs1)c1ccc(CNC2CCN(Cc3ccccc3)CC2)cc1` [TCMDC-138647], 92.91%.
In the case of `O=S(=O)(NCCN1CCCC1)c1cccc(-c2ccccc2CNC2Cc3ccccc3C2)c1` [TCMDC-132212], the “% Inhibition” value came to 102.4%.
Consider `COc1cc2nc(N3CCC(CNC(=O)c4ccc(-c5ccc(C(F)(F)F)cc5)cc4)CC3)nc(N)c2cc1OC` [TCMDC-138716], for which the “% Inhibition” value is reported as 114.6%.
For the molecule `COc1cc2nc(NCCCO)nc(Nc3ccc(Oc4ccccc4)cc3)c2cc1OC` [TCMDC-138255], the “% Inhibition” value was 110.2%.
As for `Cc1cc(=O)c(-c2ccc(Oc3ccc(Cl)cc3Cl)cc2)c(C)[nH]1` [TCMDC-137267], the “% Inhibition” value is recorded as 10.5%.
As to `C[C@@H](Oc1cc(-n2cnc3ccc(NC(=O)CCN4CCCCC4)cc32)sc1C(N)=O)c1ccccc1Cl` [TCMDC-135971], the “% Inhibition” value amounted to 64.1%.
In the case of `CCC1N=C(N)N=C(N)N1OCCCOc1c(Cl)cc(Cl)cc1Cl` (stereo not drawn) [TCMDC-131697] it was 23.8%; in that of `O=C1CCCN1CCCNCc1cccc(-c2ccc(-c3nc4ccc(C(F)(F)F)cc4[nH]3)cc2)c1` [TCMDC-132761], -39.05%.
`CCN(C(=O)CSc1cc(C)c2cc(C)cc(C)c2n1)C1CCS(=O)(=O)C1` (stereo not drawn) [TCMDC-123568]: the “% Inhibition” value was found to be -6.938%.
With `Cc1cccc2[nH]c(-c3cccc(-c4cccc(NC(=O)COc5ccccc5C(N)=O)c4)c3)nc12` [TCMDC-132130], the “% Inhibition” value is 45.07%.
Under `Cc1ccc(-c2[nH]n3c(=O)c4c(nc3c2C)CCCC4)cc1` [TCMDC-124479] stands 75.27%; under `Cc1cc(NC(=O)c2cc(Br)ccc2Cl)n(-c2nc(C)c(C)c(=O)[nH]2)n1` [TCMDC-124938], 58.54%; under `CN1Cc2ccc(NS(=O)(=O)c3ccc(-c4ccoc4)cc3)cc2C1` [TCMDC-141495], 67.76%.
With `CC(C)C1CCc2nc(N)nc(N)c2C1` (stereo not drawn) [TCMDC-137947], the “% Inhibition” value worked out at 0.4281%.
As for `N#Cc1ccc(-c2ccc3nc(N4CCCN(C5CCC5)CC4)ccc3c2)cc1` [TCMDC-136368], the “% Inhibition” value was determined as 18.23%.
Take `Cc1cc(NC(=O)Nc2ccc3ncccc3c2)c2ccccc2n1` [TCMDC-139829]: the “% Inhibition” value is -30.57%.
Regarding `Oc1c(C(Nc2ccccn2)c2ccco2)cc(Cl)c2cccnc12` (stereo not drawn) [TCMDC-125324], the “% Inhibition” value was determined as 60.61%.
Turning to `O=C1C2C(c3ccc(Cl)c(Cl)c3)N3CC(OCc4ccccc4)CC3(C(=O)O)C2C(=O)N1c1ccc(Br)cc1` (stereo not drawn) [TCMDC-139263], the “% Inhibition” value amounted to 16.51%.
In the case of `Nc1ncnc2nc(-c3ccc(F)cc3)cc(-c3ccc(NC(=O)c4ccccc4)cc3)c12` [TCMDC-134854] it was -13.72%.
Under `COC(=O)c1ccc2nc(-c3ccc(/C=C/C(=O)NCc4ccc(Cl)c(Cl)c4)cc3)[nH]c2c1` [TCMDC-140447] stands 71.15%.
Turning to `CCN1CCN(c2cc(C)c3cc(NC(=O)c4ccc(Br)o4)ccc3n2)CC1` [TCMDC-123600], the “% Inhibition” value is recorded as 1.193%.
As to `COc1ccc(OC)c(Cc2cnc3nc(N)[nH]c(=O)c3c2C)c1` [TCMDC-138103], the “% Inhibition” value is 16.49%.
In the case of `CC1(C)N=C(N)N=C(N)N1OCCOc1cccc(C(F)(F)F)c1` [TCMDC-131615], the “% Inhibition” value was determined as 4.099%.
As to `CCOc1cc(C(=O)NCCCN2CCN(c3cccc(Cl)c3)CC2)ccc1-c1nc2cc(Cl)c(F)cc2[nH]1` [TCMDC-140097], the “% Inhibition” value was -13.16%.
As to `CC(C)(C)c1ccc(CN2CCCCC(NC(=O)c3cc(-c4cccc(Cl)c4)cs3)C2)cc1` (stereo not drawn) [TCMDC-134468], the “% Inhibition” value is -11.91%.
For `O=C(O)C(F)(F)F.OCCN1CCN(Cc2cccc(-c3ccc(-c4nc5cc(C(F)(F)F)ccc5[nH]4)s3)c2)CC1` [TCMDC-133028], the “% Inhibition” value was 0.1652%.
For the molecule `CCCc1cc(Cc2cnc(N)nc2N)ccc1OCCCCCC(=O)OCC` [TCMDC-137232], the “% Inhibition” value is reported as -11.7%.
In the case of `COc1ccc2nccc(N3CCC(CCNCc4ccc5c(n4)NC(=O)CO5)CC3)c2n1` [TCMDC-141943], the “% Inhibition” value is recorded as 5.733%.
Consider `O=C(NCCN1CCCCC1)c1cccc(Nc2nccc(Nc3ccc(Oc4ccccc4)cc3)n2)c1` [TCMDC-138603], for which the “% Inhibition” value was 19.36%.
Turning to `NC(N)=Nc1nccc(NCc2ccccc2)n1` [TCMDC-141971], the “% Inhibition” value is on record as 14.91%.
On to `Cc1ccccc1CNc1noc(-c2c(-c3ccccc3)noc2C)n1` [TCMDC-134201], for which the “% Inhibition” value was found to be -15.74%.
`CCCCCCc1cc(O)c2c3c(c(=O)oc2c1)CCN(C)C3` [TCMDC-124193]: the “% Inhibition” value is 9.848%.
Consider `O=C(/C=C/c1ccc(Cl)c(Cl)c1)NCC1CCC(N2CCC(c3c[nH]c4ccccc34)CC2)CC1` (stereo not drawn) [TCMDC-139676], for which the “% Inhibition” value turned out to be 103.8%.
In the case of `Cc1cc(-c2ccc(Cl)cc2)c2c(N)c(C(=O)Nc3ccc(F)cc3)sc2n1` [TCMDC-124117], the “% Inhibition” value was 40.98%.
As for `CC(C)(C)SCC(O)Cn1c2ccc(Br)cc2c2cc(Br)ccc21` (stereo not drawn) [TCMDC-124058], the “% Inhibition” value amounted to -64.42%.
In the case of `Cc1cc(N)c2cc(NC(=O)c3ccc4ccccc4c3)ccc2n1` [TCMDC-139362], the “% Inhibition” value is listed as 110.4%.
In the case of `CO/C(=C\C=C\c1cc2cc(Cl)c(Cl)cc2[nH]1)C(=O)NCCN1CCCCC1` [TCMDC-139019], the “% Inhibition” value is on record as 39.34%.
Regarding `Cc1ccccc1C1CCN(C2CCC(NC(=O)C3=Cc4ccccc4OC3)CC2)CC1` (stereo not drawn) [TCMDC-133553], the “% Inhibition” value was -49.51%.
Turning to `COc1ccc(CNCc2cccc(-c3cccc(-c4nc5cccc(C)c5[nH]4)c3)c2)cc1.O=C(O)C(F)(F)F` [TCMDC-132732], the “% Inhibition” value is reported as -64.2%.
Take `Cc1cc(N[C@@H](Cc2ccccc2)C(=O)NCc2cccs2)nc(Nc2ccccc2)n1` [TCMDC-134734]: the “% Inhibition” value was found to be -21.51%.
For `COc1ccccc1Cn1ccnc1SCC(=O)Nc1cccc(C(F)(F)F)c1` [TCMDC-124737], the “% Inhibition” value is -18.32%.
Take `COc1cccc(NC(=O)NC2CCN(c3ccnc(Nc4cc(OC)c(OC)c(OC)c4)n3)C2)c1` (stereo not drawn) [TCMDC-133627]: the “% Inhibition” value is recorded as -76.2%.
With `CC12CCC(=O)N1C(C(=O)Nc1cccc(C(=O)Nc3cccc(C(F)(F)F)c3)c1)CS2` (stereo not drawn) [TCMDC-125019], the “% Inhibition” value amounted to 77%.
Under `CCc1cn2c3c(cc(C(=O)N[C@@H](Cc4ccccc4)[C@H](O)CNC4CCOCC4)cc13)N(C)S(=O)(=O)C2` [TCMDC-135394] stands 4.179%.
